Hits are enriched below; roughly 6% of the tested compounds scored in any of these assays.
D1 agonist – Allosteric Agonists of the Human D1 Dopamine Receptor: qHTS. HEK293 T-REx D1 cells, calcium flux, agonist mode. activation, % at 2 µM. actives 1% (n = 360,000); in the data active = activation above about 30%
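Agonism was scored from calcium flux recorded over 180 s (1 read/s) after pintool compound addition, following a 10-cycle baseline. Cells were inducible force-coupled HEK293 TREx D1, plated overnight at 30 C and loaded with no-wash calcium dye.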
D1 antagonist – Antagonist of Human D 1 Dopamine Receptor: qHTS; actives 3.2% (n = 360,000); HEK293 TREx D1 cells, calcium flux, dopamine EC80; stronger effect = lower value; D(1A) dopamine receptor (Homo sapiens), P21728; activity change, negative = inhibition, % at 10 µM; in the data active = activity change below about -30%
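Inducible Hek293 Trex D1 cells (tetracycline, overnight, 30 C). Calcium dye 30–90 min RT. Antagonist mode: EC80 dopamine added after 180 s compound read.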
D3 ag – qHTS of D3 Dopamine Receptor Agonist: qHTS; D3R DiscoveRx beta-arrestin cells, luminescence, 90 min; max activation, %; actives 0.58% (n = 410,000); AID 652048, 2013; in the data active = max activation above about 30%
Target sequence (P35462 whole entry, looked up): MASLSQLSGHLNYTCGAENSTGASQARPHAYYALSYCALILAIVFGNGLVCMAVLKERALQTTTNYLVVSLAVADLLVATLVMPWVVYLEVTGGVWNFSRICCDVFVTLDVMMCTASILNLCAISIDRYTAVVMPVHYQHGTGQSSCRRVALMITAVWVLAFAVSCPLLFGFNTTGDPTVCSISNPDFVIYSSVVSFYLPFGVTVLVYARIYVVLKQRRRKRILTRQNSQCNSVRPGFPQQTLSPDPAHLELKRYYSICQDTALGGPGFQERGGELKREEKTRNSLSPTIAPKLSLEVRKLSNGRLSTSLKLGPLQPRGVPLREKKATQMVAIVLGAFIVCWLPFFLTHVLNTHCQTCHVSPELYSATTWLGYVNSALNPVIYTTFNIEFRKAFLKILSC
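Cells at 1500/well, incubated overnight, then treated with pinned compounds (dopamine as control) for 90 min at 37 degrees C. DiscoveRx reagent added for 30 - 60 minutes at room temperature; luminescence read.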
D3 antag – qHTS of D3 Dopamine Receptor Antagonist: qHTS; D(3) dopamine receptor (Homo sapiens), P35462; D3R cells, DiscoveRx beta-arrestin luminescence, antagonist mode; stronger effect = lower value; max response, negative = inhibition, %; actives 2.5% (n = 360,000); AID 652054, 2013; in the data active = max response below about -50%; inconclusive = no clear call, values can overlap the other calls
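Cells plated overnight at 1500 cells/well, then exposed to library compounds with dopamine controls for 90 minutes at 37 degrees C. DiscoveRx reagent added for 30–60 minutes at room temperature; luminescence read, quantitative HTS format.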
D1 potentiator – Potentiators of Human D1 Dopamine Receptor: qHTS. D(1A) dopamine receptor (Homo sapiens), P21728. HEK293 TREx D1 cells, calcium flux, dopamine EC20 potentiation. potentiation, % at 10 µM. actives 0.036% (n = 360,000). AID 504651, 2011; in the data active = potentiation above about 30%
A number is an active result; - = inactive; ? = inconclusive; . = not tested or not shown; ! = not confirmed by another sample.

SMILES | D1 agonist | D1 antagonist | D3 ag | D3 antag | D1 potentiator
Cc1ccc(-c2cn3c(n2)sc2cc(C(=O)NC4CCCc5ccccc54)ccc23)cc1 (centres undefined) | - | - | - | . | -
COc1ccc(NC(=O)c2ccc3c(c2)CCN3S(=O)(=O)c2ccccc2)cc1 | - | -50.9! | - | - | -
Cc1ccc(CN2CCN(CC3CC4C=CC3C4)CC2)cc1 (centres undefined) | - | - | - | -59.9 | -
Cc1cc(C)cc(NC(=O)N2CCCN(c3c(Cl)cncc3Cl)CC2)c1 | - | -33 | - | - | -
CCOc1ccc(NS(=O)(=O)c2cccs2)cc1S(=O)(=O)N1CCCC1 | . | . | - | - | .
CCCNc1ncnc2c1cnn2-c1ccc(OC)cc1 | - | - | . | . | -
COc1ccccc1NC(=O)C(=O)N/N=C(\C)CC(=O)Nc1ccccn1 | - | -35 | - | - | -
CCOC(=O)c1c(C)[nH]c(C(=O)NCc2ccco2)c1C | - | -71 | . | . | -
COc1ccc(-c2cn(Cc3ccc(C(N)=O)cc3)c(CCN)n2)cc1 | - | - | - | - | -
COc1cc(OC)c(C(=O)Nc2ccc(C(=O)c3ccccc3)cc2)cc1OC | - | - | - | - | -
CCN(c1ccccc1)S(=O)(=O)c1ccc(C(=O)Nc2nnc(COC)o2)cc1 | - | - | - | - | -
Cc1ccc2cccc(N=Cc3c(C)[nH]n(-c4ccccc4)c3=O)c2n1 | - | - | - | -98.7 | -
O=C(O)[C@H](O)c1ccccc1 | . | . | - | . | .
COC(=O)c1cc(=O)nc2sc3ccccc3n12 | - | - | - | -51 | -
CCc1ccc(NC(=O)CNS(=O)(=O)c2c(C)noc2C)cc1 | - | -31 | - | - | -
Cc1ccc(N(CC(=O)N/N=C/c2cc(C)n(-c3ccccc3C)c2C)S(C)(=O)=O)cc1 | - | -30 | - | - | -
Cc1cccc(NC(=O)c2sc(-n3nc(C)c(CCC(C)C)c3C)nc2C)c1C | - | - | - | . | -
Cc1ccc(C(=O)NNc2cc(N3CCCC3)nc(N3CCCC3)n2)cc1 | . | . | - | -52 | .
CNC(=S)N1CCN(c2ccc(Cl)c(Cl)c2)CC1 | - | -31 | - | - | -
CCOC(=O)c1c(C)n(-c2ccc(C)cc2)c2ccc(OCC(O)CNCC3CCCO3)cc12 (centres undefined) | 60 | - | - | - | -
O=C(CSc1ncc(S(=O)(=O)c2ccc(Br)cc2)c(=O)[nH]1)NCc1ccccc1Cl | - | - | - | . | -
O=S(=O)(NN1CCOCC1)c1cc(Cl)cc(Cl)c1O | - | - | - | - | -
Cc1cc(C)cc(NC(=O)CN2C(=O)c3ccccc3Sc3ccc(C(=O)N4CCCC4)cc32)c1 | - | - | - | . | -
COc1ccc(CCC(C)NCCc2ccc(Cl)cc2Cl)cc1 (centres undefined) | 51 | - | - | - | -
CCN(CC)C(C(=O)Nc1ccc(C(C)C)cc1)c1ccc2c(c1)OCO2 (centres undefined) | - | - | - | -54.1 | -
SMILES | D1 agonist | D1 antagonist | D3 ag | D3 antag | D1 potentiator
CC(C)CCn1c(/C=C/c2ccccc2)nc2ccccc21 | - | -32.4 | - | . | -
CCOc1ccccc1N1CCN(Cc2ccco2)CC1 | - | - | - | - | -
COc1ccc(-c2cc(C(F)(F)F)nc(SCC(=O)Nc3ccc(C(C)=O)cc3)n2)cc1 | - | -44.1 | - | . | -
Cc1ccc2c(=O)cc(C(=O)N(Cc3ccccc3Cl)C3CCS(=O)(=O)C3)oc2c1 (centres undefined) | - | - | - | . | -
Cc1ccc(-c2noc(-c3ccc(N4CCCC4)c([N+](=O)[O-])c3)n2)cc1 | - | - | - | . | -
Cc1cccc(-c2noc(CN(C(C)C)S(=O)(=O)c3ccc(Br)cc3)n2)c1 | 34 | - | - | . | -
C=C(NC(=O)C(=C)NC(=O)c1csc(C2=NC3c4csc(n4)C4NC(=O)c5csc(n5)C([C@@](C)(O)C(C)O)NC(=O)C5CSC(=N5)/C(=C\C)NC(=O)C(C(C)O)NC(=O)c5csc(n5)[C@]3(CC2)NC(=O)C(C)NC(=O)C(=C)NC(=O)C(C)NC(=O)C(C(C)CC)NC2C=Cc3c(C(C)O)cc(nc3C2O)C(=O)OC4C)n1)C(N)=O (some centres undefined) | - | - | . | . | -
COc1ccc(-n2cc(C(=O)NCCc3cc(OC)ccc3OC)c3ccccc3c2=O)cc1 | - | - | - | . | -
O=c1cc(-c2ccccc2)c2cc3c(cc2[nH]1)OCCO3 | - | - | - | - | -
CCOc1ccc(/C=C/C2=Cc3c(sc(NC(=O)CSc4n[nH]c(N)n4)c3C#N)C(C)(C)C2)cc1 | 60.0 | - | - | - | 31.4
C=CCN1C(=O)CN=C1Nc1cccc(C)c1 | - | - | - | - | -
Cc1ccc(CNC(=O)CC(C)CC2=NS(=O)(=O)c3ccccc3N2)cc1 (centres undefined) | - | - | - | . | -
CCNC(C(=O)c1c[nH]c2c(CC)cccc12)c1ccccc1 (centres undefined) | 63.0 | - | - | - | -
CN1C(=O)NC2(O)C(=O)c3ccccc3C12O (centres undefined) | - | - | - | -60 | -
Cn1cnc(C(=O)N2CCN(c3ccccc3)CC2)c1C(=O)N1CCN(c2ccccc2)CC1 | - | -39 | - | ? | -
CN(C(=O)c1ccno1)c1nnc(-c2ccccn2)s1 | - | -35 | - | - | -
Cc1ccc2nc(NC(=O)CSc3cc(C)[nH]c(=O)n3)sc2c1 | - | . | - | . | -
CC(=O)NCC1(c2ccccc2)CCN(CCCC(=O)c2ccc(F)cc2)CC1 | . | . | - | -116 | .
CCc1cc(=O)[nH]c(SCc2nc(-c3cccc(Cl)c3)no2)n1 | - | - | - | . | -
CCN(CC(=O)Nc1cc(Cl)ccc1C)C(=O)CCS(=O)(=O)c1ccc(Cl)cc1 | - | - | - | - | -
O=C1OC2(c3ccccc31)c1cc(I)c(O)c(I)c1Oc1c2cc(I)c(O)c1I | 411 | -42 | - | . | -
O=C(CSc1nnc(CNC(=O)c2ccccc2)o1)NCCc1ccccc1 | - | - | - | -68.2 | -
Cc1nc(C(=O)Nc2cc(F)cc(Cl)c2)sc1C1(C)CC(c2ccccc2)=NO1 (centres undefined) | . | . | 40.9 | - | .
c1ccc(NCCC2OCC3(CO2)COC(CCNc2ccccc2)OC3)cc1 (centres undefined) | . | . | - | - | .
Cc1nn(-c2ccc(F)cc2)c2nc(N)c(C#N)c(-c3cccs3)c12 | - | - | - | - | -
COc1ccc(NC(=O)C(=O)NCCN2CCN(C(=O)c3ccco3)CC2)cc1 | - | - | 56 | - | -
O=C(NCc1ccc(C(F)(F)F)cc1)c1ccc(-c2ccc(F)c(F)c2)c2ccoc12 | . | . | - | ? | .
CC(=O)Nc1cccc(C(=O)NC2CCCc3c2cnn3-c2ccc(C(C)(C)C)cc2)c1 (centres undefined) | - | - | 33 | - | -
CCCCN(CCCC)CCNC(=O)c1cn(C)c2ccc(S(=O)(=O)N3CCOCC3)cc2c1=O | - | -35.0 | - | . | -

Compound activity from PubChem BioAssay.
